# From PubChem BioAssay (NCATS)
# Values joined by “and” are separate entries in the source; they are usually repeats but may differ in a detail not shown here. Equal entries are not always repeated. Values without a mark were called inactive. Inconclusive results are not listed. A call without a number means that no potency is given here. More than one record can exist for a structure, and the calls need not agree. Active and inactive are the calls of the source. Unless noted, calls come from the whole dose curve; as a rule, active = well fitted curve in the direction sought with a large enough effect; inconclusive = small, poorly fitted or top-dose-only effect, or another doubt; inactive = no such curve, though single readings can be large; an effect the other way counts as inactive or inconclusive.
# Experiments:
# [1] = system: UISO; experiment: qHTS assay to identify novel small-molecules to repurpose for Merkel cell carcinoma treatment (AID 1296009); conditions: MCC and control cell lines, CellTiter-Glo viability, 72 h; series mostly up to 46 µM; note: nearly all actives have a fitted effect of over 60% in size
# Procedure, shortened: (§1)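 72 hr, 37 degree celsius; NPC 8-pt / MIPE 11-pt dose response; compound pinned in DMSO; CellTiter-Glo, 10 min RT, luminescence; normalized to no-cell and DMSO controls.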
# [2] = system: WaGa; experiment: as above; conditions: MCC and control cell lines, CellTiter-Glo viability, 72 h; series mostly up to 46 µM
# Procedure, shortened: as §1
# [3] = system: C33A; experiment: Primary qHTS to identify gynecologic anti-cancer compounds using libraries of approved drugs and bioactive compounds (AID 1345084); conditions: Gynecologic cancer cell panel viability, ATPlite luminescence, 48 h; series mostly up to 57.5 µM; note: nearly all actives have a fitted effect of over 55% in size; note: potency is the fitted concentration of half-maximal effect
# Procedure, shortened: (§2)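 Cells, 1,000 per well, plated 16 h, then exposed 48 h at 37 C to compounds. Viability by ATPlite luminescence after 15 min at room temperature.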
# [4] = system: CAOV3; experiment: as above; conditions: Gynecologic cancer cell panel viability, ATPlite luminescence, 48 h; series mostly up to 57.5 µM
# Procedure, shortened: as §2
# [5] = system: CASKI; experiment: as above; conditions: Gynecologic cancer cell panel viability, ATPlite luminescence, 48 h; series mostly up to 57.5 µM
# Procedure, shortened: as §2
# [6] = system: Es-2; experiment: as above; conditions: Gynecologic cancer cell panel viability, ATPlite luminescence, 48 h; series mostly up to 57.5 µM
# Procedure, shortened: as §2
# [7] = system: HeLa; experiment: as above; conditions: Gynecologic cancer cell panel viability, ATPlite luminescence, 48 h; series mostly up to 57.5 µM
# Procedure, shortened: as §2
# [8] = system: Hek293T; experiment: as above; conditions: Gynecologic cancer cell panel viability, ATPlite luminescence, 48 h, control line for the selectivity index; series mostly up to 57.5 µM
# Procedure, shortened: as §2
# [9] = system: JEG-3; experiment: as above; conditions: Gynecologic cancer cell panel viability, ATPlite luminescence, 48 h; series mostly up to 57.5 µM
# Procedure, shortened: as §2
# [10] = system: OV90; experiment: as above; conditions: Gynecologic cancer cell panel viability, ATPlite luminescence, 48 h; series mostly up to 57.5 µM
# Procedure, shortened: as §2
# [11] = system: PA-1; experiment: as above; conditions: Gynecologic cancer cell panel viability, ATPlite luminescence, 48 h; series mostly up to 57.5 µM
# Procedure, shortened: as §2
# [12] = system: SKOV3; experiment: as above; conditions: Gynecologic cancer cell panel viability, ATPlite luminescence, 48 h; series mostly up to 57.5 µM
# Procedure, shortened: as §2
# [13] = system: Tov-21-G; experiment: as above; conditions: Gynecologic cancer cell panel viability, ATPlite luminescence, 48 h; series mostly up to 57.5 µM
# Procedure, shortened: as §2
# [14] = system: Tov112D; experiment: as above; conditions: Gynecologic cancer cell panel viability, ATPlite luminescence, 48 h; series mostly up to 57.5 µM
# Procedure, shortened: as §2
# [15] = Drug repurposing screens with cells derived from glioblastoma tumor samples (AID 1345199); conditions: GBM patient neurospheres viability, ATP luminescence, 48 h; note: nearly all actives have a fitted effect of over 40% in size; note: potency is the fitted concentration of half-maximal effect
# Procedure, shortened: (§3)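 Four patient lines of CD133+ GBM neurospheres were screened at several concentrations; hits were retested in those lines plus three slower-growing GBM lines, using 48-hour treatment and ATP-based viability.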
# [16] = system: astro; experiment: as above; conditions: viability, ATP luminescence, 48 h; series mostly up to 45.9 µM
# Procedure, shortened: as §3
# [17] = target: Nuclear receptor subfamily 1 group I member 2 (Rattus norvegicus) (UniProt Q9R1A7); experiment: qHTS assay for small molecule activators of the rat pregnane X receptor (rPXR) signaling pathway (AID 651751; call rule not given here); conditions: rPXR reporter cells, luciferase (One-Glo), 24 h
# Sequence of Nuclear receptor subfamily 1 group I member 2 (Rattus norvegicus) (Q9R1A7 whole entry, looked up): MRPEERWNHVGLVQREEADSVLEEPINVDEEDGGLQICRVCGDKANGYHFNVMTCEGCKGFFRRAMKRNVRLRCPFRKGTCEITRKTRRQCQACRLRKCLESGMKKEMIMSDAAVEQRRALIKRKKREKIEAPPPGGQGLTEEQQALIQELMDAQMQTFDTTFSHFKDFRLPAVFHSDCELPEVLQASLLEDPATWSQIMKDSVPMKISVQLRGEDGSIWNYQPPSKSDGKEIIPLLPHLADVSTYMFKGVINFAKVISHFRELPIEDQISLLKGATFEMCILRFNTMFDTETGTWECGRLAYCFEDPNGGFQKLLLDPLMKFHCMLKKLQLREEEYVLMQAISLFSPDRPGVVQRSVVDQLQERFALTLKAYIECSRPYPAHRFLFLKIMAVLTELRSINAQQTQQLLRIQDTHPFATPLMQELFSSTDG
# [18] = at 45.9 µM (top of the series), tumour line B
# [19] = at 45.9 µM (top of the series), tumour line D
# [20] = at 46 µM (top of the series), tumour line A
smiles,measurement,setting,value
c1ccc2c(c1)Nc1ccccc1S2,Potency,[1],inactive
same,Potency,[2],inactive
same,Potency,[3],inactive
same,Potency,[4],inactive
same,Potency,[5],inactive
same,Potency,[6],inactive
same,Potency,[7],inactive
same,Potency,[8],inactive
same,Potency,[9],inactive
same,Potency,[10],inactive
same,Potency,[11],inactive
same,Potency,[12],inactive
same,Potency,[13],inactive
same,Potency,[14],inactive
same,"activity, negative = cell killing",[15]; [18],-14.1%
same,"activity, negative = cell killing",[15]; [19],-9.6%
same,"activity, negative = cell killing","[15]; at 91.6 µM (top of the series), tumour line B",-11.1%
same,"activity, negative = cell killing","[15]; at 91.6 µM (top of the series), tumour line D",-20.1%
same,Potency,[15]; tumour line A,31.6 µM (active)
same,Potency,[16],inactive
same,max response,[17],0.0251% and 2.69%
C=CCN1CC[C@]23c4c5ccc(O)c4O[C@H]2C(=O)CC[C@@]3(O)[C@H]1C5,Potency,[1],inactive
same,Potency,[2],inactive
same,Potency,[3],inactive
same,Potency,[4],inactive
same,Potency,[5],inactive
same,Potency,[6],inactive
same,Potency,[7],inactive
same,Potency,[8],inactive
same,Potency,[9],inactive
same,Potency,[10],inactive
same,Potency,[11],inactive
same,Potency,[12],inactive
same,Potency,[13],inactive
same,Potency,[14],inactive
same,"activity, negative = cell killing",[15]; [19],-22.2%
same,"activity, negative = cell killing",[15]; [20],15.9%
CC1=C2C[C@@H]3[C@@H](CC=C4C[C@@H](O)CC[C@@]43C)[C@@H]2CC[C@]12O[C@H]1C[C@H](C)CN[C@H]1[C@H]2C,Potency,[1],inactive
same,Potency,[2],inactive
Cc1cccc(C)c1NC(=O)CN1CCCC1=O,Potency,[1],inactive
same,Potency,[2],inactive
same,Potency,[3],inactive
same,Potency,[4],inactive
same,Potency,[5],inactive
same,Potency,[6],inactive
same,Potency,[7],inactive
same,Potency,[8],inactive
same,Potency,[10],inactive
same,Potency,[11],inactive
same,Potency,[12],inactive
same,Potency,[13],inactive
same,Potency,[14],inactive
same,"activity, negative = cell killing",[15]; [18],-2.88%
same,"activity, negative = cell killing",[15]; [19],-0.691%
same,"activity, negative = cell killing",[15]; [20],-27.7%
C[C@]12CC[C@H]3[C@@H](CCC4=CC(=O)CC[C@@H]43)[C@@H]1CC[C@@H]2OC(=O)CCc1ccccc1,Potency,[1],inactive
same,Potency,[2],inactive
same,Potency,[3],inactive
same,Potency,[4],inactive
same,Potency,[5],inactive
same,Potency,[6],inactive
same,Potency,[7],3.55 µM (active)
same,Potency,[8],inactive
same,Potency,[9],inactive
same,Potency,[10],inactive
same,Potency,[12],inactive
same,Potency,[13],inactive
same,Potency,[14],inactive
CCC1(C2=NCCN2)Cc2ccccc2O1 (stereo not given),Potency,[1],inactive
same,Potency,[2],inactive
same,Potency,[3],inactive
same,Potency,[4],inactive
same,Potency,[5],inactive
same,Potency,[6],inactive
same,Potency,[7],inactive
same,Potency,[8],inactive
same,Potency,[9],inactive
same,Potency,[10],inactive
same,Potency,[11],inactive
same,Potency,[12],inactive
same,Potency,[13],inactive
same,Potency,[14],inactive
same,"activity, negative = cell killing",[15]; [18],-22.3%
same,"activity, negative = cell killing",[15]; [19],-18%
same,Potency,[15]; tumour line A,7.08 µM (active)
